This is an account of results in PubChem BioAssay (EPA / NIEHS).

The structures appear in SMILES notation. Results filed as inconclusive are left out. Calls of active or inactive are those of the source. How the source made its calls, unless noted: active means hit-call score of the fitted dose curve at least 0.9, where 1 is the maximum; inconclusive means response in the unintended direction; inactive means score below 0.9.

A short description of experiment [1]: BSK_4H_Eotaxin3: BioMAP Diversity Plus: 4H Assay for Eotaxin 3 Biomarker Activity (AID 2283000; active means hit-call score of the fitted dose curve at least 0.9, where 1 is the maximum; inactive means score below 0.9;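 on outcome: CCL26 protein level quantified by ELISA in parallel with SRB cytotoxicity check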). The settings on record: primary human endothelial cells (HUVEC); actives raise or lower the signal. A digest of the protocol: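 Eotaxin-3 (CCL26) levels were measured by ELISA in HUVEC primary cultures 24 h post-dosing. Gain or loss of signal was fitted in both directions, with DMSO serving as baseline and negative control.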

The target in experiment [2] is human Peroxisome Proliferator-activated Receptor alpha (PPARa), PPARA (gene 5465) (UniProt Q07869). Nature of the experiment: ATG_PPARa_TRANS: Attagene TRANS-FACTORIAL HepG2 Assay for human Peroxisome Proliferator-activated Receptor alpha (PPARa) (AID 2283001). In outline: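 Measures transcriptional activity of an exogenous chimeric PPARa-Gal4 protein in transiently transfected HepG2 cells after 24 h dosing. Reporter mRNA quantified via RT-PCR and capillary electrophoresis; DMSO served as negative control.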
Sequence of human Peroxisome Proliferator-activated Receptor alpha (PPARa), PPARA (gene 5465) (Q07869 whole entry, looked up, the tested form may be a part): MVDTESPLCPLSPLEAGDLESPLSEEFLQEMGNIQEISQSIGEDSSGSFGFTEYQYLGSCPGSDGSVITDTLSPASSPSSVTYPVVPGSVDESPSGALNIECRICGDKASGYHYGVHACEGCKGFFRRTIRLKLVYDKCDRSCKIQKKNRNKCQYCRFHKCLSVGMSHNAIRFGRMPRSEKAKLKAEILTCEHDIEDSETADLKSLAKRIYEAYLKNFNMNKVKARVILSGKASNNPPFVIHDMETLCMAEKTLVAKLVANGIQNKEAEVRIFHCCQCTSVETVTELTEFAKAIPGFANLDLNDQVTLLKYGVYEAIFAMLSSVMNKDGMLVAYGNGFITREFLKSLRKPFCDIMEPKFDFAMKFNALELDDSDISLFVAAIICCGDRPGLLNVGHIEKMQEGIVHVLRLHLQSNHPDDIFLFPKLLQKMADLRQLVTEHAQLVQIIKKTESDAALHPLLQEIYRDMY

Experiment [3] has as its target human Peroxisome Proliferator-activated Receptor delta (PPARd), PPARD (gene 5467) (UniProt Q03181). Put plainly: ATG_PPARd_TRANS: Attagene TRANS-FACTORIAL HepG2 Assay for human Peroxisome Proliferator-activated Receptor delta (PPARd) (AID 2283002). A digest of the protocol:
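Read-out: reporter mRNA induction, quantified by fluorescent RT-PCR products resolved by capillary electrophoresis. Human HepG2 liver cells carried transiently transfected Gal4-UAS reporter constructs with chimeric NR-Gal4 fusions. Cells were dosed for 24 h; DMSO served as baseline.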

Read-out in experiment [4]: Intercellular Adhesion Molecule 1 (ICAM1), ICAM1 (gene 3383)
Put plainly: BSK_3C_ICAM1: BioMAP Diversity Plus: 3C Assay for Intercellular Adhesion Molecule 1 (ICAM1) Biomarker Activity (AID 2283003; active means hit-call score of the fitted dose curve at least 0.9, where 1 is the maximum; inactive means score below 0.9). The settings on record: primary human endothelial cells (HUVEC); actives raise or lower the signal. In outline:
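Human vascular endothelial primary cells, 3C conditions, 24 h treatment. ICAM-1 by ELISA.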

Experiment [5] is described as follows: BSK_3C_Proliferation: Cell Proliferation Assessment in the BioMAP Diversity Plus: 3C Assay (AID 2283006; active means hit-call score of the fitted dose curve at least 0.9, where 1 is the maximum; inactive means score below 0.9;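 on AC50: potency may reflect either rise or fall in cell number versus DMSO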). Particulars: primary human endothelial cells (HUVEC). In outline:
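Proliferation of human vascular endothelial primary cells after 48 h dosing, quantified as SRB-stained protein at 560 nm relative to DMSO.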

Experiment [6] has as its target Peroxisome proliferator-activated receptor gamma (Homo sapiens) (UniProt P37231). Put plainly: ATG_PPARg_TRANS: Attagene TRANS-FACTORIAL HepG2 Assay for human Peroxisome Proliferator-activated Receptor-gamma (PPARg) (AID 2283007). In outline: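 After 24 h of chemical exposure, transfected HepG2 cells carrying PPARγ-Gal4 chimera reporter constructs are lysed for RNA. Reporter transcripts are measured by RT-PCR and capillary electrophoresis with fluorescent labelling, and gain of signal is fitted versus DMSO.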

Experiment [7] concerns the target Nuclear receptor subfamily 1 group I member 2 (Homo sapiens) (UniProt O75469). Put plainly: ATG_PXR_TRANS: Attagene TRANS-FACTORIAL HepG2 Assay for human Pregnane X Receptor (PXR) (AID 2283008). In outline:
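HepG2 cells transiently transfected with GAL4-UAS reporter units and PXR-Gal4 chimera, exposed 24 h. Reporter mRNA quantified by RT-PCR, fluorescent labelling, HpaI digestion and capillary electrophoresis; gain of signal vs DMSO.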

In experiment [8] the target is human Retinoic Acid Receptor beta (RARb), RARB (gene 5915) (UniProt P10826). Nature of the experiment: ATG_RARb_TRANS: Attagene TRANS-FACTORIAL HepG2 Assay for human Retinoic Acid Receptor beta (AID 2283004). In outline: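 HepG2 cells were transiently transfected with GAL4-UAS reporter units that report activity of exogenous chimeric NR-Gal4 proteins, then exposed to compound for 24 h. Reporter mRNA was quantified by RT-PCR with capillary electrophoresis fluorescence, as gain of signal over DMSO.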
Sequence of human Retinoic Acid Receptor beta (RARb), RARB (gene 5915) (P10826 whole entry, looked up, the tested form may be a part): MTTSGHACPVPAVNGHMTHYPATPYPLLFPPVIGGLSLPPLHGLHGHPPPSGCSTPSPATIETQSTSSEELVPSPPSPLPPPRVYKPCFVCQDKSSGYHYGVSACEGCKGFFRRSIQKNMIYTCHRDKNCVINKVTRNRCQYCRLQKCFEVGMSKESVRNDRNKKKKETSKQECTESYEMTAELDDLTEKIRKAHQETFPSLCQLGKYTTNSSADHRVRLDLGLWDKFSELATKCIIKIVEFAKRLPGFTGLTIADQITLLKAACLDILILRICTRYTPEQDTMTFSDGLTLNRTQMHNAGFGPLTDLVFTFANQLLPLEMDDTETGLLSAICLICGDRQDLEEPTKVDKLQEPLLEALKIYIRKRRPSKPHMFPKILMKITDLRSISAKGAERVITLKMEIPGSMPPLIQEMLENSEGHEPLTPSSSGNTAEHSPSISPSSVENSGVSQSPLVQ

For experiment [9], the target named is human Retinoic Acid Receptor gamma (RARg), RARG (gene 5916) (UniProt P13631). Nature of the experiment: ATG_RARg_TRANS: Attagene TRANS-FACTORIAL HepG2 Assay for human Retinoic Acid Receptor gamma (RARg) (AID 2283009). A digest of the protocol: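 HepG2, RARg-GAL4 TRANS system, 24 h exposure; reporter mRNA by RT-PCR + CE fluorescence; increase over DMSO.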
Sequence of human Retinoic Acid Receptor gamma (RARg), RARG (gene 5916) (P13631 whole entry, looked up, the tested form may be a part): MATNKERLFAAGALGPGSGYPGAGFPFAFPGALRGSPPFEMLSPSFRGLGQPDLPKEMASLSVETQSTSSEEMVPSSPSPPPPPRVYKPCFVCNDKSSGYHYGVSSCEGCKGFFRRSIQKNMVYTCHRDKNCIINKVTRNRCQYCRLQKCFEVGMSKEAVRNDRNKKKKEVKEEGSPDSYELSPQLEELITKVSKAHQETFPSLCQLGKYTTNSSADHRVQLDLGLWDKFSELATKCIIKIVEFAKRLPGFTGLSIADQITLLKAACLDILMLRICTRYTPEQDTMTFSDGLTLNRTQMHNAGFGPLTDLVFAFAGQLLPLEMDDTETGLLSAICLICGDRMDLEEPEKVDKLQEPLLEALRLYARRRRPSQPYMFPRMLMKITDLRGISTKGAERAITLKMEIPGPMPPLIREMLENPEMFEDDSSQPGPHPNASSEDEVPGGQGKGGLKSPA
Experiment [10] deals with Retinoic acid receptor alpha (Homo sapiens) (UniProt P10276). Nature of the experiment: ATG_RARa_TRANS: Attagene TRANS-FACTORIAL HepG2 Assay for human Retinoic Acid Receptor alpha (RARa) (AID 2283005). A digest of the protocol: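 HepG2 transiently transfected with multiplex GAL4-UAS reporter units including a human RARa–GAL4 chimera; 24 h compound exposure. Reporter mRNA quantified by RT-PCR, 6-FAM labeling and capillary electrophoresis; gain of signal versus DMSO.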
Sequence of Retinoic acid receptor alpha (Homo sapiens) (P10276 whole entry, looked up, the tested form may be a part): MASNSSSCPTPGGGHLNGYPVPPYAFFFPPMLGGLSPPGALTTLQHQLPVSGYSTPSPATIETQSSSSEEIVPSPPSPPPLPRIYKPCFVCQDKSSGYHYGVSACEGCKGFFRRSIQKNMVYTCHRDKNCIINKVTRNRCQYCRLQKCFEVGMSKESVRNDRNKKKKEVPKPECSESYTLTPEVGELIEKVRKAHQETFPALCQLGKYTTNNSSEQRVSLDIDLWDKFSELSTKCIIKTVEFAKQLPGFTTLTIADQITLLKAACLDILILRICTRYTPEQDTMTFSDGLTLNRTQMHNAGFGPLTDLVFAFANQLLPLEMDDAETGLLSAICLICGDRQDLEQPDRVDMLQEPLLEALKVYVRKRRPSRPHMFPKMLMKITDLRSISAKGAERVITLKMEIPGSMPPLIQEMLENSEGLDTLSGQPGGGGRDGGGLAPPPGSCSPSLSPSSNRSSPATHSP

Sequence of Nuclear receptor subfamily 1 group I member 2 (Homo sapiens) (O75469 whole entry, looked up, the tested form may be a part): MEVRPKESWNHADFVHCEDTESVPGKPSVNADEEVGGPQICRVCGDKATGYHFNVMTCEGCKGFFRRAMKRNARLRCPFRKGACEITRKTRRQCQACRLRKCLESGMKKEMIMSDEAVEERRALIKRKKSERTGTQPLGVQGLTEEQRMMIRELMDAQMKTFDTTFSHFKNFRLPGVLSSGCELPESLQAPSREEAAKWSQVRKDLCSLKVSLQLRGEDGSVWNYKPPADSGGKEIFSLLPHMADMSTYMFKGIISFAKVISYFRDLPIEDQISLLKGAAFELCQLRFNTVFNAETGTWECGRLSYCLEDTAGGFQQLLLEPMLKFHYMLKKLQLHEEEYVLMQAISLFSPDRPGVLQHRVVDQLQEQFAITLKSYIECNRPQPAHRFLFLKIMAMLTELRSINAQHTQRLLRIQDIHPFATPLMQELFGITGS
Sequence of human Peroxisome Proliferator-activated Receptor delta (PPARd), PPARD (gene 5467) (Q03181 whole entry, looked up, the tested form may be a part): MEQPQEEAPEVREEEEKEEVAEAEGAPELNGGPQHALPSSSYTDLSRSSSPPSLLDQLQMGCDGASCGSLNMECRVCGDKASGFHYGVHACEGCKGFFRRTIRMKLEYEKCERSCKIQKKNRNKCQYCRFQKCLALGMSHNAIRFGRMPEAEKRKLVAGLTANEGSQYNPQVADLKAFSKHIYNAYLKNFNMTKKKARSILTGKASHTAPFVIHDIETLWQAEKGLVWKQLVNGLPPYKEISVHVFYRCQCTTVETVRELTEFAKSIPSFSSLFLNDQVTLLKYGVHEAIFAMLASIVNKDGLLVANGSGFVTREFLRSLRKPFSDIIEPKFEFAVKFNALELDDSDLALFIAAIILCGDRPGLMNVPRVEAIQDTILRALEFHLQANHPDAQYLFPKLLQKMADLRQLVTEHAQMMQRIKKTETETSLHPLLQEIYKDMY
Sequence of Peroxisome proliferator-activated receptor gamma (Homo sapiens) (P37231 whole entry, looked up, the tested form may be a part): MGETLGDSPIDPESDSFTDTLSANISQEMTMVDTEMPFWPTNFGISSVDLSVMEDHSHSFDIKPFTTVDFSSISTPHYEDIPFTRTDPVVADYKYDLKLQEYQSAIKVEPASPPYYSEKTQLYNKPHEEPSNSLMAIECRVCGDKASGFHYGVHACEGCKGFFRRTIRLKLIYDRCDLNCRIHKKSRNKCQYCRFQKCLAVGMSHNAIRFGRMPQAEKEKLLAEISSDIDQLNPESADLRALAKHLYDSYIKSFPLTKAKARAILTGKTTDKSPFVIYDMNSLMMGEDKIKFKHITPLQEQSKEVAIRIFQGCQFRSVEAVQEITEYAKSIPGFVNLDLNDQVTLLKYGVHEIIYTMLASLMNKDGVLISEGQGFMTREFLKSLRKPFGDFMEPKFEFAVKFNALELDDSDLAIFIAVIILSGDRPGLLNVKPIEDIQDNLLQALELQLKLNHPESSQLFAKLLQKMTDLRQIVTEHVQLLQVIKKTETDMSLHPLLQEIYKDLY

`C=CC(=O)OCCCCCCCC(C)C`: the outcome in [1], in [2], in experiment [3], in experiment [4] and in experiment [7] was inactive. Moreover, the half-maximal activity concentration (AC50) in [5] is 9.67 µM (active); in experiment [6], 27.1 µM (active).

For `CCCCCCC=O`, the result in experiment [1], in [2], in experiment [4], in [8], in [5] and in [7] was inactive. For the same molecule, the call in experiment [9] was inactive. In [6], the half-maximal activity concentration (AC50) was 100 µM (active).

In the case of `CCCC(C)C(=O)OCC` (configuration not stated), the outcome in experiment [1], in [2], in experiment [8], in [5], in experiment [6] and in experiment [9] was inactive.

For the molecule `CCCCCCOC(=O)CCCCC(=O)OCCCCCC`, the outcome in experiment [1], in [2], in [8], in experiment [10], in experiment [5] and in [6] was inactive. The result in experiment [7] and in experiment [9] was inactive.

On to `CCN1CN(CC)CN(CC)C1`, for which the result in experiment [1], in experiment [2], in experiment [3], in [5], in experiment [6] and in [7] was inactive.

As for `Nc1cccc(N)n1`, the outcome in experiment [1], in [2], in [3], in [8], in experiment [5] and in experiment [6] was inactive. Moreover, the outcome in [7] was inactive.

Turning to `CCCCCCCCCCCC(C)=O`, the AC50 in experiment [1] was 30.1 µM (active); in experiment [5], 20 µM (active); in experiment [6], 51 µM (active). Besides, the outcome in experiment [2], in experiment [8], in experiment [10], in experiment [7] and in experiment [9] was inactive.

In the case of `CC=C(C)C(C)=O`, the AC50 was 20 µM (active) in [1] and 12 µM (active) in experiment [7]. Also, the molecule was classed as inactive in experiment [2], in experiment [3] and in [5].

Turning to `CC(c1cc(C(C)(C)C)cc(C(C)(C)C)c1O)c1cc(C(C)(C)C)cc(C(C)(C)C)c1O`, the AC50 in experiment [1] was 1.65 µM (active); in experiment [5], 5.09 µM (active); in experiment [7], 0.0816 µM (active). The molecule was classed as inactive in experiment [2], in [3], in [8] and in experiment [10].

Consider `c1ccc2sc(SSN3CCOCC3)nc2c1`, for which the AC50 is 5.26 µM (active) in experiment [1]; 20 µM (active) in experiment [4]; 0.828 µM (active) in [5]; 23.2 µM (active) in experiment [6]; 45.3 µM (active) in [7]. The result in [2] was inactive.

For the molecule `CC(CCC(=O)O)(c1ccc(O)cc1)c1ccc(O)cc1`, the outcome in experiment [1], in experiment [2], in experiment [3] and in experiment [5] was inactive.
